Screening results deposited in PubChem BioAssay by several laboratories.
Hits are enriched below; roughly 1.5% of the tested compounds scored in any of these assays.
GLD-1 RNA inh: GLD-1-TGE RNA interaction inhibition (C. elegans). Q17339. purified GLD-1 + fluorescein TGE RNA, fluorescence polarization. inhibition, % at 5.96 µM. hit rate 0.44% among 320,000. AID 2280;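 active = percent inhibition above a per-plate cutoff, the plate mean of test compounds plus 3 SD, cut at about 30% in these data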;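 also: 0% = DMSO wells with GLD-1 and probe and 100% = wells lacking GLD-1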
MCL1-BIM inh: MCL1-BIM-BH3 interaction inhibition (human). Q07820. GST-MCL1 / FITC-Bim-BH3 fluorescence polarization. inhibition, % at 10.9 µM. hit rate 0.68% among 320,000;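 active = inhibition above the mean inhibition of all tested compounds plus 3 SD, set per campaign, cut at about 40% in these data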;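 also: 0% = DMSO wells and 100% = unlabeled Bim-BH3 peptide control; higher means more loss of mP so more displacement of Bim peptide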
Bcl-xL primary: Bcl-xL (human) inhibition | inhibition, % at 10.9 µM | GST-Bcl-xL / FITC-Bim BH3 peptide fluorescence polarization | hit rate 0.7% among 320,000 | Q07817;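 active = inhibition above the mean of all tested compounds plus 3 SD, cutoff set per campaign, cut at about 30% in these data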;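 also: 0% = DMSO wells and 100% = unlabeled Bim-BH3 peptide competitor; inhibitors lower millipolarization by displacing the labeled peptide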
IDE cell activ: boosts human insulin-degrading enzyme activity in HEK cells; hit rate 0.073% among 340,000; activation, % at 5.96 µM; P14735; AID 493087; FAbeta-B cleavage, fluorescence polarization; 0% vehicle, 100% cell-free pure enzyme wells;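 active = activation above the mean of all tested compounds plus 3 SD, set per screening campaign, cut at about 17% in these data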
MEX-5 binding: C. elegans MEX-5 TCR-2 RNA binding activity. Q9XUB2. MEX-5/FITC-TCR2 RNA binding, fluorescence polarization; active compounds read low. activity score (negative = inhibition of binding), % at 10 µM. hit rate 0.38% among 300,000. AID 1832;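 active = inhibition past about -25% in most replicates, and total fluorescence under double the plate's negative control median, limit read from the data; inconclusive = replicates evenly split on the limit, or fluorescence at least double controls; inactive = too little inhibition in most replicates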;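 also: 0% = DMSO and -100% = 5 µM competing unlabeled TCR2 RNA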
IDE cell inh: inhibits human insulin-degrading enzyme in HEK cells; P14735; FAbetaB cleavage, fluorescence polarization; inhibition, % at 5.59 µM; hit rate 0.41% among 320,000; AID 434962;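 active = percent inhibition above the average of all tested compounds plus 3 SD, set per screening campaign, cut at about 16% in these data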;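 also: IDE supplied by intact live HEK cells; FP after avidin binding of uncleaved biotin substrate so inhibition keeps polarization high; 0% = DMSO wells and 100% = 60 µM reference IDE inhibitor Ii1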
Bcl-xL conf: Bcl-xL (human) inhibition, MCL1 counter-screen confirmation. shares compounds with MCL1-BIM inh. GST-Bcl-xL / FITC-Bim BH3 peptide FP binding. inhibition, % at 10.9 µM. AID 2166. hit rate 54% among 1,700;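 active = inhibition above a cutoff equal to the mean inhibition of all tested compounds plus 3 SD, cut at about 30% in these data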;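 also: 0% = DMSO wells and 100% = unlabeled Bim BH3 control peptide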
MCL1 inh confirm: confirmation of human MCL1 and BIM-BH3 interaction inhibitors; shares compounds with MCL1-BIM inh; GST-MCL1 / FITC-Bim-BH3 fluorescence polarization; inhibition, % at 10.9 µM; hit rate 61% among 1,700; AID 2168;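 active = inhibition above the average of all tested compounds plus 3 SD, cut at about 40% in these data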;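 also: 0% = DMSO wells and 100% = unlabeled Bim-BH3 control peptide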
GLD1 RNA confirm: GLD-1 TGE RNA interaction inhibition, confirmation | shares compounds with GLD-1 RNA inh | GLD-1/FL-TGE RNA fluorescence polarization, biochemical | inhibition, % at 5.96 µM | hit rate 10% among 550;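 active = average inhibition across triplicates above the hit cutoff set in the primary screen, cut at about 32% in these data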;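 also: 0% = GLD-1 with RNA probe and DMSO and 100% = wells lacking GLD-1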
IDE inh confirm: confirmation of human insulin-degrading enzyme inhibitors in cells | hit rate 51% among 1,200 | inhibition, % at 5.59 µM | AID 435028 | HEK cells, FAbetaB cleavage, fluorescence polarization | shares compounds with IDE cell inh;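 active = mean inhibition across triplicate wells above the cutoff set by the earlier primary insulin-degrading enzyme screen, cut at about 16% in these data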;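 also: 0% = DMSO wells and 100% = 60 µM reference IDE inhibitor Ii1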
HEK293 tox: HEK cell cytotoxicity, counter-screen for IDE inhibitors. AID 449730. shares compounds with IDE cell inh. hit rate 28% among 1,200. inhibition, % at 5.59 µM. HEK293 cytotoxicity, ATP luminescence; in the data active = inhibition above about 22%;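 also: 0% = vehicle wells and 100% = reference cytotoxic drug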
* hit, by the source's call; ? = inconclusive; . = not tested or not shown; + = active, no number.

SMILES	GLD-1 RNA inh	MCL1-BIM inh	Bcl-xL primary	IDE cell activ	MEX-5 binding	IDE cell inh	GLD1 RNA confirm	others
CS(=O)(=O)Nc1ccc(C(=O)NCCSCc2c(F)cccc2Cl)cc1	37*	-2	2	1	2	1	-3
O=C1/C(=C/c2ccc(O)c(O)c2)Oc2cc(O)ccc21	-31	0	-13	-47	.	34*	.	IDE inh confirm=75*;HEK293 tox=11
CCCCNc1c2c3c(cccc3n(C)c1=O)C(=O)c1ccccc1-2	+	+	198*	30*	?	103*	.	Bcl-xL conf=178*;MCL1 inh confirm=+;IDE inh confirm=26*;HEK293 tox=32*
CCOc1ccc(S(=O)(=O)N2CCN(CN3C(=O)CC4(CCCC4)C3=O)CC2)cc1	-5	2	-1	-4	.	-6	.
CCCCSc1ccc(NC(=O)c2cccnc2)cc1	41*	77*	76*	0	-1	2	0	Bcl-xL conf=3;MCL1 inh confirm=9
CCCn1c(/N=C/c2c[nH]c3ccccc23)nc2ccccc21	40*	83*	80*	3	1	-3	1	Bcl-xL conf=10;MCL1 inh confirm=4
C#CCOCCOCCOCCNc1nc(N2CCN(C(=O)CCCCCCCCCCNC(=O)[C@H](CCCCN)n3cc(C)nn3)CC2)nc(N2CCN(C(=O)CCCCCCCCCCNC(=O)[C@H](CCCN=C(N)N)n3cc(C[C@@H](C)CC)nn3)CC2)n1	1	6	-6	.	.	4	.
COc1cc(/C=C/C(=O)O)ccc1OS(=O)(=O)c1c(C)cc(C)cc1C	2	10	11	5	.	7	.
C/C(=C\C(=O)c1ccc(Cl)s1)N(C)C	5	-3	1	0	-2	-1	.
COC(=O)c1ccc2c(c1)C(C)(C)C(/C=C/c1ccc(OC)c(OC)c1OC)=[N+]2C	20	-113	-65	-3	40	1	.
Cc1cc(C)nc(NN2C(=O)/C(=C/c3ccc(O)cc3)SC2=S)n1	-79	-27	-9	-109	34	76*	.	IDE inh confirm=148*;HEK293 tox=10
Cc1ccc(-c2nn(CCC(=O)Nc3cccnc3)c(=O)c3ccccc23)cc1	61*	85*	82*	.	0	11	-3	Bcl-xL conf=73*;MCL1 inh confirm=97*
CN1CCc2nc(SCC(=O)Nc3ccc(OC(F)(F)F)cc3)c(C#N)c(-c3cccs3)c2C1	6	12	23	-9	-4	14	.
CCn1c(CSc2nnc3ccccn23)nc2cc(C(=O)O)ccc21	95*	110*	99*	4	-21	3	32*	Bcl-xL conf=64*;MCL1 inh confirm=86*
N#CC1=C(N)C(C#N)(C#N)[C@H](c2c(F)cccc2F)[C@H]2CC3(CC=C12)OCCO3	55*	62*	58*	-3	-11	2	19	Bcl-xL conf=35*;MCL1 inh confirm=34
COc1ccc(NC(=O)C(c2ccc(Cl)cc2)C(C)C)cn1 (stereo not given)	36*	26	36*	4	-7	0	30
CC1CCCCN1C(=O)COC(=O)C1CCN(S(=O)(=O)c2c(Cl)cccc2Cl)CC1 (stereo not given)	-3	-18	-7	4	-5	-1	.
Cc1cccn2c(=O)c3cc(C#N)c(=NC(=O)c4ccncc4)n(CCCOC(C)C)c3nc12	44*	87*	73*	8	32	4	28	Bcl-xL conf=43*;MCL1 inh confirm=48*
O=[N+]([O-])c1ccc(S(=O)(=O)N2CCN(Cc3ccco3)CC2)cc1	-6	6	2	3	-2	3	.
Cn1cccc1/C=N/NC(=O)c1cc2ccccc2cc1O	-18	1	0	-7	-2	2	.
Oc1ccc(C=Nc2ccc3ncccc3c2)c(O)c1	2	11	7	.	-1	12	.
COc1ccccc1NC(=O)N1CCN(c2cc(-c3ccccc3)nc3ncnn23)CC1	-6	-3	4	-15	-2	19*	.	IDE inh confirm=0;HEK293 tox=23*
Oc1cc(NCCc2cccnc2)cc2cccnc12	39*	.	.	-1	.	-5	24
Fc1ccc(Br)cc1C1C=C(c2cccnc2)Nc2ncnn21 (stereo not given)	34*	38	37*	1	-1	3	2
COc1cc(SSc2cc(OC)cc([N+](=O)[O-])c2N)c(N)c([N+](=O)[O-])c1	7	55*	26	-27	0	21*	.	Bcl-xL conf=31*;MCL1 inh confirm=53*;IDE inh confirm=18*;HEK293 tox=24*
SMILES	GLD-1 RNA inh	MCL1-BIM inh	Bcl-xL primary	IDE cell activ	MEX-5 binding	IDE cell inh	GLD1 RNA confirm	others
O=C(O)/C=C/c1ccccc1Oc1ccc(Cl)cc1Cl	-1	2	-2	8	1	1	.
Cc1oc(/N=C/c2ccc3c(c2)OCO3)c(C#N)c1C	36*	19	16	1	-3	-3	-3
COc1ccc(S(=O)(=O)C(C#N)c2nc3ccccc3nc2N2CCCCC2)cc1 (stereo not given)	69*	79*	68*	2	-3	-1	-2	Bcl-xL conf=19;MCL1 inh confirm=20
COC(=O)C1=C(C(=O)OC)[C@@H]2Nc3ccccc3[C@@]23C[C@@H](C(=O)OC)N(C(=O)C2CCC2)C3=N1	-3	-10	0	2	1	-3	.
COC(C(=O)Nc1ccccc1C(=O)N1CCOCC1)c1ccccc1 (stereo not given)	-3	0	4	4	3	-5	.
CCOC(=O)c1[nH]cnc1N=Nc1c(O)ccc2ccccc12	60*	93*	103*	7	-4	-5	32*	Bcl-xL conf=75*;MCL1 inh confirm=84*
O=c1c(/C=N/Nc2ccccc2)c(Sc2nnnn2-c2ccccc2)nc2ccccn12	.	.	.	-8	.	.	.
O=C(NCC1CCCO1)C(c1cccs1)N(Cc1ccccc1Cl)C(=O)c1ccc(-c2ccccc2)[nH]1 (stereo not given)	2	4	2	4	2	4	.
CCCc1ccc(NC(=O)C2CCCN(c3cnccn3)C2)cc1 (stereo not given)	0	3	-2	1	0	2	.
CCOc1ccc2nc(SCC(=O)N3c4ccccc4Sc4ccccc43)sc2c1	1	5	2	1	-2	2	.
O=C(COC(=O)c1ccc(Br)cc1)NCc1ccccc1	41*	8	6	2	2	-2	4
CCOC(=O)Cc1csc(/N=C/c2c(O)n(-c3ccc(C)cc3C)c(=O)c3ccccc23)n1	38*	36	28	-4	4	5	-26
